Assay results: PubChem BioAssay (NCATS)
Results filed as inconclusive are left out. Values without a mark were called inactive. Active and inactive are the calls of the source. Calls follow the shape of the dose curve; as a rule, active = well fitted curve in the direction sought with a large enough effect; inconclusive = small, poorly fitted or top-dose-only effect, or another doubt; inactive = no such curve, though single readings can be large; an effect the other way counts as inactive or inconclusive.

Columns and labels:
[1] = qHTS of pediatric cancer cell lines to identify multiple opportunities for drug repurposing: Primary screen for SK-N-SH cells (AID 1347098); also: nearly all actives have a fitted effect of over 65% in size
Method in brief: (§1)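 Cells (500-1,000/well) rested 5 h, then received compounds for 48 h; metabolically active cells were measured by CellTiter-Glo luminescence. Final concentrations spanned up to 46 µM (MIPE, 11-point) or 0.59 nM-46 µM (NPC, 8-point) in primary screens, 11-point in follow-ups.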

[2] = qHTS of pediatric cancer cell lines to identify multiple opportunities for drug repurposing: Primary screen for NB1643 cells (AID 1347099); also: nearly all actives have a fitted effect of over 50% in size
Method in brief: (§2)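 Plated cells (500-1,000 per well, growth media) were allowed to settle for 5 hours, treated with compound dilutions for 48 hours, then lysed with CellTiter-Glo for 15 min at room temperature before luminescence reading.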

[3] = qHTS of pediatric cancer cell lines to identify multiple opportunities for drug repurposing: Primary screen for LAN-5 cells (AID 1347100)
Method in brief: (§3)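 Cells (500-1,000/well) in growth media were settled 5 h at 37 degrees C, then given compounds for 48 h. Viability was read as CellTiter-Glo luminescence. Primary runs used MIPE at 11 points (0.78 nM-46 µM) and NPC at 8 points (0.59 nM-46 µM); follow-ups used 11 points.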

[4] = qHTS of pediatric cancer cell lines to identify multiple opportunities for drug repurposing: Primary screen for BT-12 cells (AID 1347101); also: nearly all actives have a fitted effect of over 25% in size
Method in brief: as §1

[5] = qHTS of pediatric cancer cell lines to identify multiple opportunities for drug repurposing: Primary screen for Rh18 cells (AID 1347102); also: nearly all actives have a fitted effect of over 65% in size
Method in brief: as §3

[6] = qHTS of pediatric cancer cell lines to identify multiple opportunities for drug repurposing: Primary screen for OHS-50 cells (AID 1347103); also: nearly all actives have a fitted effect of over 40% in size
Method in brief: as §1

[7] = qHTS of pediatric cancer cell lines to identify multiple opportunities for drug repurposing: Primary screen for RD cells (AID 1347104); also: nearly all actives have a fitted effect of over 55% in size
Method in brief: as §2

[8] = qHTS of pediatric cancer cell lines to identify multiple opportunities for drug repurposing: Primary screen for MG 63 (6-TG R) cells (AID 1347105); also: nearly all actives have a fitted effect of over 50% in size
Method in brief: as §2

[9] = qHTS of pediatric cancer cell lines to identify multiple opportunities for drug repurposing: Primary screen for Rh41 cells (AID 1347108); also: nearly all actives have a fitted effect of over 70% in size
Method in brief: as §2

[10] = qHTS of pediatric cancer cell lines to identify multiple opportunities for drug repurposing: Confirmatory screen for A673 cells (AID 1347110);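 also: cells exposed to compound for 48 h before the viability read; nearly all actives have a fitted effect of over 65% in size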
Method in brief: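 Forty-eight-hour viability assay. Follow-up compounds ran at 11-point dilutions; positive control bortezomib at 2.3 uM final, neutral control DMSO.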

[11] = qHTS of pediatric cancer cell lines to identify multiple opportunities for drug repurposing: Confirmatory screen for SK-N-MC cells (AID 1347111);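 also: cells exposed to compound for 48 h before the readout; nearly all actives have a fitted effect of over 70% in size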
Method in brief: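 Metabolically active cells were quantified by ATP-dependent luminescence (CellTiter-Glo, 15 min at room temperature) following 48 h treatment. Cells had been plated at 500-1,000 per well and settled for 5 h beforehand.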

[12] = qHTS of pediatric cancer cell lines to identify multiple opportunities for drug repurposing: Confirmatory screen for LAN-5 cells (AID 1347113); also: nearly all actives have a fitted effect of over 65% in size
Method in brief: as §3

[13] = qHTS of pediatric cancer cell lines to identify multiple opportunities for drug repurposing: Confirmatory screen for BT-37 cells (AID 1347117); also: nearly all actives have a fitted effect of over 55% in size
Method in brief: as §3

[14] = qHTS of pediatric cancer cell lines to identify multiple opportunities for drug repurposing: Primary screen for control Hh wild type fibroblast cells (AID 1347106); also: nearly all actives have a fitted effect of over 55% in size
Method in brief: as §3

[15] = qHTS of pediatric cancer cell lines to identify multiple opportunities for drug repurposing: Confirmatory screen for BT-12 cells (AID 1347112); also: nearly all actives have a fitted effect of over 55% in size
Method in brief: as §3

[16] = qHTS of pediatric cancer cell lines to identify multiple opportunities for drug repurposing: Confirmatory screen for SJ-GBM2 cells (AID 1347116); also: nearly all actives have a fitted effect of over 60% in size
Method in brief: (§4)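 Viability measured as metabolically active cells via CellTiter-Glo luminescence following 48 hours of compound exposure, 11-point dilutions in confirmatory testing. 500-1,000 cells/well plated 5 hours before dosing; controls were DMSO and 2.3 µM bortezomib.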

[17] = qHTS of pediatric cancer cell lines to identify multiple opportunities for drug repurposing: Primary screen for Rh30 cells (AID 1347107); also: nearly all actives have a fitted effect of over 75% in size
Method in brief: as §3

[18] = qHTS of pediatric cancer cell lines to identify multiple opportunities for drug repurposing: Confirmatory screen for NB1643 cells (AID 1347109); also: nearly all actives have a fitted effect of over 45% in size
Method in brief: as §3

[19] = qHTS of pediatric cancer cell lines to identify multiple opportunities for drug repurposing: Confirmatory screen for DAOY cells (AID 1347114); also: nearly all actives have a fitted effect of over 65% in size
Method in brief: as §4

[20] = qHTS of pediatric cancer cell lines to identify multiple opportunities for drug repurposing: Confirmatory screen for NB-EBc1 cells (AID 1347115);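 also: cells exposed to compound for 48 h before the viability read; nearly all actives have a fitted effect of over 45% in size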
Method in brief: as §3
Potency is read from the fitted curve at half-maximal effect.

Row | Compound | Potency [1] | Potency [2] | Potency [3] | Potency [4] | Potency [5] | Potency [6] | Potency [7] | Potency [8] | Potency [9] | Potency [10] | Potency [11] | Potency [12] | Potency [13] | Potency [14] | Potency [15] | Potency [16] | Potency [17] | Potency [18] | Potency [19] | Potency [20]
1 | O=C(Cc1ccc(-c2ccc(OCCN3CCOCC3)cc2)cn1)NCc1ccccc1 | 6810 nM (active) | 83.3 nM (active) | 9.3 nM (active) | 38.5 nM (active) | 13200 nM (active) | 30.6 nM (active) | 52.6 nM (active) | 23.5 nM (active) | 29.6 nM (active) | 131 nM (active) | 147 nM (active) | 147 nM (active) | 147 nM (active) | – | – | – | – | – | – | –
2 | C=CCn1c(=O)c2cnc(Nc3ccc(N4CCN(C)CC4)cc3)nc2n1-c1cccc(C(C)(C)O)n1 | 681 nM (active) | 187 nM (active) | 469 nM (active) | 7690 nM (active) | 7430 nM (active) | 306 nM (active) | 418 nM (active) | – | 469 nM (active) | 2610 nM (active) | – | – | – | inactive | 10400 nM (active) | 737 nM (active) | – | – | – | –
3 | Nc1ccn([C@@H]2CS[C@H](CO)O2)c(=O)n1 | inactive | inactive | inactive | inactive | inactive | inactive | inactive | inactive | inactive | – | – | – | – | – | – | – | inactive | – | – | –
4 | CC[C@@]1(O)C(=O)OCc2c1cc1n(c2=O)Cc2cc3cc(O)ccc3nc2-1 | 429 nM (active) | 59 nM (active) | 13.2 nM (active) | 385 nM (active) | 418 nM (active) | 34.3 nM (active) | 1320 nM (active) | 93.5 nM (active) | 469 nM (active) | 46.5 nM (active) | 13.1 nM (active) | 41.4 nM (active) | 20.8 nM (active) | – | 827 nM (active) | – | – | 73.7 nM (active) | 657 nM (active) | 16.5 nM (active)
5 | CCCCCCCCCC(=O)N[C@@H](Cc1c[nH]c2ccccc12)C(=O)N[C@H](CC(N)=O)C(=O)N[C@@H](CC(=O)O)C(=O)N[C@@H]1C(=O)NCC(=O)N[C@@H](CCCN)C(=O)N[C@@H](CC(=O)O)C(=O)N[C@H](C)C(=O)N[C@@H](CC(=O)O)C(=O)NCC(=O)N[C@H](CO)C(=O)N[C@@H]([C@@H](C)CC(=O)O)C(=O)N[C@@H](CC(=O)c2ccccc2N)C(=O)O[C@@H]1C | inactive | inactive | inactive | inactive | inactive | – | inactive | inactive | inactive | – | – | – | – | – | – | – | inactive | – | – | –
6 | COc1cc2nccc(Oc3ccc(NC(=O)C4(C(=O)Nc5ccc(F)cc5)CC4)cc3)c2cc1OC | 3410 nM (active) | 9350 nM (active) | 1480 nM (active) | 15300 nM (active) | – | 27300 nM (active) | 16600 nM (active) | – | 9350 nM (active) | 18500 nM (active) | – | – | – | – | inactive | 1650 nM (active) | – | inactive | – | inactive
7 | CC(C)C[C@H](NC(=O)CNC(=O)c1cc(Cl)ccc1Cl)B(O)O | 383 nM (active) | 590 nM (active) | 132 nM (active) | 344 nM (active) | 235 nM (active) | 6110 nM (active) | – | 235 nM (active) | 469 nM (active) | 465 nM (active) | inactive | – | – | – | 465 nM (active) | 185 nM (active) | 1870 nM (active) | – | – | –
8 | O=C(O)CO.[NH2-].[NH2-].[Pt+2] | inactive | inactive | inactive | inactive | – | inactive | inactive | inactive | inactive | – | – | – | – | inactive | – | – | inactive | – | – | –
9 | O=C(c1cncc(Br)c1)N1CCC(N2CCCC2)CC1 | inactive | inactive | inactive | – | inactive | inactive | inactive | inactive | – | – | – | – | – | inactive | – | – | inactive | – | – | –
10 | COc1cc2c(Oc3ccc(-c4cnc(Nc5ccc(F)cc5)n(C)c4=O)cc3F)ccnc2cc1OCCCN1CCOCC1 | 15200 nM (active) | 14800 nM (active) | 1180 nM (active) | 21700 nM (active) | 2640 nM (active) | – | 9350 nM (active) | 3720 nM (active) | 4690 nM (active) | 4140 nM (active) | 2930 nM (active) | 7370 nM (active) | 18500 nM (active) | 23500 nM (active) | 20800 nM (active) | 14700 nM (active) | 9350 nM (active) | 11700 nM (active) | 11700 nM (active) | 18500 nM (active)
11 | COc1cccc2nc(-c3cccs3)nc(NN3C(=O)C=C(C)C3=O)c12 | 271 nM (active) | 743 nM (active) | 93.5 nM (active) | 2730 nM (active) | 5260 nM (active) | – | 5260 nM (active) | – | 2350 nM (active) | 5220 nM (active) | 657 nM (active) | 657 nM (active) | 1040 nM (active) | inactive | 10400 nM (active) | 7370 nM (active) | – | 657 nM (active) | – | 2080 nM (active)
